Source: PubChem BioAssay (Small Molecule Screening Facility, UW Madison)
Shown is part of a subset that was picked to be rich in hits.
RMI FANCM FP: inhibitors of human RMI core complex binding to FANCM MM2 | Fluorescence polarization, RMI core complex with F-MM2 peptide; hits give low values | FP signal (polarization) at 33 µM | actives 0.58% (n = 70,000) | AID 1159607; in the data active means FP signal below about 40
Hits are given with their value; 0 = inactive; ! = not confirmed by another sample.

SMILES	RMI FANCM FP
COc1ccc(-c2c3c(nc4sc(C(=O)Nc5ccc(F)cc5)c(N)c24)CC(C)(C)CC3=O)cc1	0
CCOC(=O)c1c(C)oc2c(F)c(F)c(F)c(F)c12	0
CCOC(=O)CCC(=O)O[C@H]1[C@H](O[C@@H]2[C@@H](C)[C@H](O[C@H]3C[C@@](C)(OC)[C@@H](O)[C@H](C)O3)[C@@H](C)C(=O)O[C@H](CC)[C@@](C)(O)[C@H](O)[C@@H](C)C(=O)[C@H](C)C[C@@]2(C)O)O[C@H](C)C[C@@H]1N(C)C	-23
O=c1ccc2cc(O)c(O)cc2o1	0
c1ccc(-c2csc3ncnc(N4CCN(CCOc5cccc6ccccc56)CC4)c23)cc1	0
O=C(CSc1ncnc2c1nnn2-c1ccc(F)cc1)NCCc1ccccc1	0
CC1(C)SC2C(NC(=O)C(N)c3ccccc3)C(=O)N2C1C(=O)O (configuration not stated)	0
COC(=O)CC1C(=O)N(c2ccccc2)C(=S)N1CCCN1CCOCC1 (configuration not stated)	0
CCOC(=O)c1c(-c2ccccc2)oc2c1cc(OC(=O)c1cc(OC)cc(OC)c1)c1ccccc12	0
Cc1nc(SCC(=O)Nc2ccc(C(C)(C)C)cc2)c2c3c(sc2n1)CCC3	0
COc1cccc2cc(C(=O)Nc3nnc(-c4ccc5c(c4)OCO5)o3)oc12	0
Cc1cc(NC(=O)C(C)(C)Oc2ccc(Cl)cc2)nc2c1c(=O)oc1ccccc12	0
CC1(C)S[C@@H]2[C@H](NC(=O)COc3ccccc3)C(=O)N2[C@H]1C(=O)O	32
O=C(Cc1csc(SCc2ccc(Cl)cc2)n1)Nc1ccc(Cl)c(Cl)c1	0
Cc1cc(NS(=O)(=O)c2ccc(NC(=O)c3ccc(Br)o3)cc2)no1	0
CCCN1CCCc2cc(CCNC(=O)c3cccc(OC)c3OC)ccc21	0
CSc1nccc(-c2ccc(Br)s2)n1	0
COc1ccc(OC)c(S(=O)(=O)Nc2ccc3c(c2)CN(S(=O)(=O)c2ccccc2)CC3)c1	0
C/C(=N/NC(=S)NCc1ccco1)c1ccco1	0
Cc1cccn2c(=O)cc(OCc3nc4ccccc4c(=O)[nH]3)nc12	0
C[C@@H]1CC[C@H]2C(C)(C)C3CC12CC[C@@]3(C)O (some centres not stated)	0
Oc1c(Cl)cc(Cl)cc1C=Nc1ccc2nc[nH]c2c1	12
CCN(CC)c1ccc(NC(=O)CCCn2nc(-c3ccc(F)cc3)ccc2=O)c(C)c1	0
Cc1cc2nnc(SCC(=O)N3CCCC3)n2c2ccccc12	0
CCN(CC)S(=O)(=O)CCNC(=O)c1ccc(F)cc1	0
SMILES	RMI FANCM FP
O=C(O)c1cccc2cccc(C(=O)O)c12	0
N/C(=N/OC(=O)c1ccccc1)c1csc(-c2cccnc2)n1	0
O=c1cc(O)n(Cc2ccco2)c(=S)[nH]1	26
COc1ccc(-c2nc(SC(CC(=O)NCCN3CCOCC3)c3ccc(OC)cc3)n[nH]2)cc1 (configuration not stated)	22
COc1ccccc1N1CCN(Cc2cc(=O)c(OCc3cccc([N+](=O)[O-])c3)co2)CC1	0
O=C(COc1ccc(S(=O)(=O)Nc2ccccc2)cc1Cl)c1ccccc1	0
N=C(N)Sc1cnc2ccccc2n1	37
Cn1c(N)c(Br)c(=O)[nH]c1=O	0
O=C(O)C1=CC(=C(c2ccc(O)c(C(=O)O)c2)c2ccc(O)c(C(=O)O)c2)C=CC1=O	-9
CCCN1CCCc2cc(CCNC(=O)c3ccccc3OCC)ccc21	23
N/C(=N/N=C\c1cccs1)SCc1ccccc1	0
Clc1ccccc1Cn1ncc2c(NCC3CCCO3)ncnc21 (configuration not stated)	0
Cc1ccc(C)c(S(=O)(=O)N=C2C=C(Cl)C(=O)c3ccccc32)c1	20
CC(=O)Nc1cccc(NC(=O)C(=O)NCCN2CCN(c3ccccc3)CC2)c1	0
NC(=O)C1Cc2ccccc2N1C(=O)C1CC1 (configuration not stated)	0
N#C/C(=N/OCc1ccc([N+](=O)[O-])cc1)c1c(Cl)cccc1Cl	0
O=C(Nc1cccc(-c2nc3ccccc3[nH]2)c1)c1ccc(Cl)cc1	0
O=C(Nc1nc2c(s1)Cc1ccccc1-2)c1ccc2ncsc2c1	0
Cc1ccc(C)c(S(=O)(=O)N2C(=S)NC(=O)C2Cc2ccccc2)c1 (configuration not stated)	0
COc1ccc(C(Nc2cc(C)on2)c2c(C)[nH]c3ccccc23)cc1OC (configuration not stated)	0
COC(=O)C(Br)C12CC3CC(C1)CC(C(Br)C(=O)OC)(C3)C2 (configuration not stated)	0
O=C(OCn1nnc2ccccc2c1=O)c1c(F)cccc1Cl	0
O=c1[nH]c(=S)c2c(n1Cc1ccco1)CCCC2	0
Cc1cc(=O)n2c(n1)SCC2CC(=O)N1CCC(C(N)=O)CC1 (configuration not stated)	0
O=C(CCc1nc2sc3c(c2c(=O)[nH]1)CCCCC3)N1CCN(c2ccccc2F)CC1	0
SMILES	RMI FANCM FP
O=C(O)c1ccc(OCc2ccc3ccccc3n2)cc1	0
CCN(CC)C(=O)N1CCN(c2ccc(Nc3ccnc4cc5ccccc5cc34)cc2)CC1	0
CCOc1cc(-c2ccc(C)cc2)nc2ccc(C(=O)NCC3CCCO3)cc12 (configuration not stated)	0
Cc1ccc(-n2nnnc2-c2nc3ccccc3[nH]2)c(C)c1	0
N#Cc1ccc2nc(C(O)C(O)c3nc4ccc(C#N)cc4[nH]3)[nH]c2c1 (configuration not stated)	29
O=C(Nc1nc2c(s1)CCc1ccccc1-2)c1ccc(Cl)s1	0
CC(=O)C1C(=O)c2cccc([N+](=O)[O-])c2C1=O (configuration not stated)	0
CCCCn1c(-c2ccc(OC)cc2)nc2ccccc21	0
Nc1ccc(C(=O)O)c2c(C(=O)O)cccc12	19
Nc1ccc(Cl)cc1-c1nc2ccccc2[nH]1	0
Cc1[nH]c(=O)[nH]c(=O)c1CN1CCOCC1	0
CC(=O)c1c(C)nn(-c2ccccc2)c1-c1ccccc1[N+](=O)[O-]	0
CCOC(=O)c1nn(-c2ccc(OC)cc2)c(=O)c2c(NC(=O)c3c(OCC)ccc4ccccc34)scc12	0
COc1ccc(-c2c3c(nc4sc(C(=O)c5ccc(Cl)c(Cl)c5)c(N)c24)CC(C)(C)CC3=O)cc1	0
O=C(Nc1nc2c(s1)Cc1ccccc1-2)c1nc2ccccc2s1	-62
Cc1cc(Cl)c(Cl)cc1S(=O)(=O)Nc1ccccc1C(=O)O	0
CC(C)(CCl)C(=O)Nc1ccc(S(=O)(=O)N2CCC(c3nc4ccccc4[nH]3)CC2)cc1	0
CC(C(=O)c1ccc(-c2ccccc2F)cc1)N1CCN(c2ccc(C#N)cc2)CC1 (configuration not stated)	25!
CC(C)N(C(=O)CSc1ccc(NC(=O)c2cccc(F)c2)nn1)C(C)C	0
CN(CCCC(=O)NCc1ccco1)S(=O)(=O)c1ccc2c(c1)C(=O)c1ccccc1C2=O	0
O=c1/c(=C/c2ccccc2)sc2nnc(-c3ccc(Cl)cc3)n12	0
O=C(NCCn1nc(-c2cccnc2)ccc1=O)c1ccc2c(c1)OCO2	0
CC1=NN(c2ccccc2)C(=O)/C1=C\c1cc(C)n(-c2ccccc2)c1C	0
CSc1nccc(-c2sc(-c3ccc(Cl)cc3)nc2C)n1	32
Cc1nc2sccn2c(=O)c1NC(=O)Cc1ccccc1	0
SMILES	RMI FANCM FP
N/C(=N\OC(=O)Nc1cccc(C(F)(F)F)c1)c1ccno1	0
CCOc1coc(C(=O)Nc2cccc(C)c2C)cc1=O	0
CCC(SC1=NCCS1)C(=O)Nc1nnc(-c2cccc([N+](=O)[O-])c2)s1 (configuration not stated)	0
O=C(O)C1CCCN1C(=O)c1cccs1 (configuration not stated)	0
COc1ccc(C(=O)N/N=C\c2c(C)nn(-c3ccccc3)c2N2CCCCC2)cc1OC	0
O=C(Cc1ccc(-n2c(=O)c3ccccc3n(Cc3c(F)cccc3Cl)c2=O)cc1)NC1CC1	0
O=c1nc2s/c(=C/c3ccccn3)c(=O)n2nc1-c1ccccc1	21
CN1CCc2cc(C(CNC(=O)C(=O)Nc3cccc(C(F)(F)F)c3)N(C)C)ccc21 (configuration not stated)	0
C=Cc1c(C)c2cc3[nH]c(cc4nc(cc5nc(cc1[nH]2)C(C)=C5CCC(=O)O)C(CCC(=O)O)=C4C)c(C)c3C=C	0
Fc1ccc2ncc(-c3ccc(Br)s3)nc2c1	9
COc1ccc(S(=O)(=O)Nc2nc3ccccc3nc2Nc2ccc(C(C)=O)cc2)cc1	0
COC(=O)c1ccccc1NS(=O)(=O)c1cccc2cccnc12	0
O=C(O)CCCN1CNC(=S)NC1	0
CCC(=O)Oc1cccc(N2C(=O)C3CCCCC3C2=O)c1 (configuration not stated)	0
COc1ccccc1-c1nnc(C2CCN(C(=O)c3ccc4c(c3)OCO4)CC2)s1	0
Cc1ccc(-c2cn3c(CC(=O)NC(C)c4ccccc4)csc3n2)cc1 (configuration not stated)	0
